Assay results reported in PubChem BioAssay AID1159580 (chemical genetic matrix, 2015).
The campaign covered roughly 5,500 compounds. About 2,000 (36%) were called active. Roughly 18% stayed inconclusive and do not appear here. No stated cut-off is given here; in the data, active means normalized growth mostly below about 0.91 (no sharp cut-off); inconclusive means no clear call, values can overlap the other calls; inactive means mostly above about 0.92. The list shows a part of the results.

Assay: chemical genetic growth profiling, strain panel (AID 1159580);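 further: tested at 20 µM; growth read once vehicle control cultures reached saturation at 30 °C; 1 = growth at the plate median or of vehicle wells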
Details: growth OD

Measured: normalized growth

CCOP(=S)(OCC)Oc1nc(Cl)c(Cl)cc1Cl
inactive: S. cerevisiae deletion strains, locus YJR075W, strain HOC1, stronger effect = lower value 0.999 | S. cerevisiae deletion strains, locus YKL009W, strain mrt4, stronger effect = lower value 1 | S. cerevisiae deletion strains, locus YKL068W, stronger effect = lower value 0.99 | S. cerevisiae deletion strains, locus YKL085W, strain MDH1 (second series), stronger effect = lower value 0.996 | S. cerevisiae deletion strains, locus YKL085W, strain MDH1, stronger effect = lower value 0.996 | S. cerevisiae deletion strains, locus YKL160W, strain elf1, stronger effect = lower value 0.974 | S. cerevisiae deletion strains, locus YKL190W, strain CNB1, stronger effect = lower value 0.996 | S. cerevisiae deletion strains, locus YKR001C, strain vps1, stronger effect = lower value 0.937 | S. cerevisiae deletion strains, locus YKR026C, strain gcn3, stronger effect = lower value 0.957 | S. cerevisiae deletion strains, locus YKR091W, strain srl3, stronger effect = lower value 0.948 | S. cerevisiae deletion strains, locus YLL001W, strain dnm1, stronger effect = lower value 0.927 | S. cerevisiae deletion strains, locus YLL026W, stronger effect = lower value 0.982 | S. cerevisiae deletion strains, locus YLL041C, strain sdh2, stronger effect = lower value 0.954 | S. cerevisiae deletion strains, locus YLR027C, strain aat2, stronger effect = lower value 0.967 | S. cerevisiae deletion strains, locus YLR039C, strain RIC1, stronger effect = lower value 0.898 | S. cerevisiae deletion strains, locus YLR058C, strain SHM2, stronger effect = lower value 0.998 | S. cerevisiae deletion strains, locus YLR102C, strain apc9, stronger effect = lower value 0.986 | S. cerevisiae deletion strains, locus YLR258W, strain gsy2, stronger effect = lower value 0.965 | S. cerevisiae deletion strains, locus YLR262C, strain YPT6, stronger effect = lower value 0.945 | S. cerevisiae deletion strains, locus YLR268W, strain sec22, stronger effect = lower value 0.986 | S. cerevisiae deletion strains, locus YLR330W, strain CHS5, stronger effect = lower value 1 | S. cerevisiae deletion strains, locus YLR342W, strain FKS1 (second series), stronger effect = lower value 1.05 | S. cerevisiae deletion strains, locus YLR342W, strain FKS1, stronger effect = lower value 0.945 | S. cerevisiae deletion strains, locus YLR357W, strain rsc2, stronger effect = lower value 0.932 | S. cerevisiae deletion strains, locus YLR370C, strain arc18, stronger effect = lower value 0.981 | S. cerevisiae deletion strains, locus YLR371W, strain rom2, stronger effect = lower value 0.999 | S. cerevisiae deletion strains, locus YLR384C, strain iki3, stronger effect = lower value 0.989 | S. cerevisiae deletion strains, locus YLR418C, strain cdc73, stronger effect = lower value 0.938 | S. cerevisiae deletion strains, locus YML016C, strain PPZ1, stronger effect = lower value 1 | S. cerevisiae deletion strains, locus YML032C, strain rad52, stronger effect = lower value 0.979 | S. cerevisiae deletion strains, locus YML120C, strain ndi1, stronger effect = lower value 0.946 | S. cerevisiae deletion strains, locus YML124C, strain tub3, stronger effect = lower value 0.99 | S. cerevisiae deletion strains, locus YMR058W, strain fet3, stronger effect = lower value 0.921 | S. cerevisiae deletion strains, locus YMR078C, strain ctf18, stronger effect = lower value 0.984 | S. cerevisiae deletion strains, locus YMR125W, strain sto1, stronger effect = lower value 0.97 | S. cerevisiae deletion strains, locus YMR129W, stronger effect = lower value 0.953 | S. cerevisiae deletion strains, locus YMR223W, strain ubp8, stronger effect = lower value 0.988 | S. cerevisiae deletion strains, locus YMR231W, strain pep5, stronger effect = lower value 0.968 | S. cerevisiae deletion strains, locus YMR263W, strain SAP30, stronger effect = lower value 1.04 | S. cerevisiae deletion strains, locus YMR307W, strain GAS1, stronger effect = lower value 0.873 | S. cerevisiae deletion strains, locus YNL067W, strain RPL9B, stronger effect = lower value 1 | S. cerevisiae deletion strains, locus YNL128W, strain TEP1, stronger effect = lower value 1.01 | S. cerevisiae deletion strains, locus YNL153C, strain GIM3, stronger effect = lower value 1.01 | S. cerevisiae deletion strains, locus YNL209W, strain ssb2, stronger effect = lower value 0.995 | S. cerevisiae deletion strains, locus YNL233W, strain BNI4, stronger effect = lower value 0.993 | S. cerevisiae deletion strains, locus YNL248C, strain rpa49, stronger effect = lower value 0.93 | S. cerevisiae deletion strains, locus YNL250W, strain rad50, stronger effect = lower value 0.974 | S. cerevisiae deletion strains, locus YNL271C, strain bni1, stronger effect = lower value 0.996 | S. cerevisiae deletion strains, locus YNL298W, strain CLA4, stronger effect = lower value 0.983 | S. cerevisiae deletion strains, locus YNL307C, strain MCK1, stronger effect = lower value 0.932 | S. cerevisiae deletion strains, locus YNL322C, strain KRE1 (second series), stronger effect = lower value 0.943 | S. cerevisiae deletion strains, locus YNL322C, strain KRE1, stronger effect = lower value 0.998 | S. cerevisiae deletion strains, locus YNR049C, strain mso1, stronger effect = lower value 0.959 | S. cerevisiae deletion strains, locus YNR052C, strain pop2, stronger effect = lower value 0.994 | S. cerevisiae deletion strains, locus YOL006C, strain TOP1, stronger effect = lower value 0.861 | S. cerevisiae deletion strains, locus YOL012C, strain htz1 0.789 | S. cerevisiae deletion strains, locus YOL147C, strain pex11, stronger effect = lower value 0.977 | S. cerevisiae deletion strains, locus YOR001W, strain rrp6, stronger effect = lower value 0.986 | S. cerevisiae deletion strains, locus YOR061W, strain CKA2, stronger effect = lower value 0.998 | S. cerevisiae deletion strains, locus YOR069W, strain VPS5, stronger effect = lower value 0.997 | S. cerevisiae deletion strains, locus YOR070C, strain gyp1, stronger effect = lower value 0.982 | S. cerevisiae deletion strains, locus YOR080W, strain dia2, stronger effect = lower value 1 | S. cerevisiae deletion strains, locus YOR083W, strain WHI5, stronger effect = lower value 0.923 | S. cerevisiae deletion strains, locus YOR136W, strain idh2, stronger effect = lower value 0.992 | S. cerevisiae deletion strains, locus YOR144C, strain elg1, stronger effect = lower value 0.987 | S. cerevisiae deletion strains, locus YOR184W, strain ser1, stronger effect = lower value 0.99 | S. cerevisiae deletion strains, locus YOR265W, strain rbl2, stronger effect = lower value 0.976 | S. cerevisiae deletion strains, locus YOR290C, strain snf2, stronger effect = lower value 0.941 | S. cerevisiae deletion strains, locus YOR316C, strain cot1, stronger effect = lower value 0.991 | S. cerevisiae deletion strains, locus YPL051W, strain arl3, stronger effect = lower value 0.974 | S. cerevisiae deletion strains, locus YPL055C, strain LGE1, stronger effect = lower value 1.04 | S. cerevisiae deletion strains, locus YPL078C, strain atp4, stronger effect = lower value 0.97 | S. cerevisiae deletion strains, locus YPL106C, strain sse1, stronger effect = lower value 0.933 | S. cerevisiae deletion strains, locus YPL240C, strain hsp82, stronger effect = lower value 0.979 | S. cerevisiae deletion strains, locus YPL241C, strain CIN2, stronger effect = lower value 1 | S. cerevisiae deletion strains, locus YPR119W, strain clb2, stronger effect = lower value 0.974 | S. cerevisiae deletion strains, locus YPR141C, strain kar3, stronger effect = lower value 0.986 | S. cerevisiae deletion strains, locus YPR163C, strain tif3, stronger effect = lower value 1.02 | S. cerevisiae deletion strains, locus YPR167C, strain met16, stronger effect = lower value 0.99 | S. cerevisiae deletion strains, strain wtn01, stronger effect = lower value 0.991 | S. cerevisiae strains, strain wild type, stronger effect = lower value 0.995
active: S. cerevisiae deletion strains, locus YLR221C, strain rsa3, stronger effect = lower value 0.852 | S. cerevisiae deletion strains, locus YLR262C, strain YPT6 (second series), stronger effect = lower value 0.724 | S. cerevisiae deletion strains, locus YLR320W, strain mms22, stronger effect = lower value 0.828 | S. cerevisiae deletion strains, locus YMR205C, strain PFK2, stronger effect = lower value 0.842 | S. cerevisiae deletion strains, locus YNL071W, strain lat1, stronger effect = lower value 0.526 | S. cerevisiae deletion strains, locus YOR106W, strain vam3, stronger effect = lower value 0.844 | S. cerevisiae deletion strains, locus YOR270C, strain vph1, stronger effect = lower value 0.441
